# According to PubChem BioAssay AID1345085 (National Center for Advancing Translational Sciences (NCATS), 2018):
# Inconclusive results are not listed. Where a call stands in place of a potency, no number is given. Values without a mark were called inactive. The source made the active and inactive calls. Calls come from the whole dose curve; as a rule, active = well fitted cell-killing curve with a large enough effect; inconclusive = small, poorly fitted or top-dose-only effect, or effect the other way; inactive = no such curve, though single readings can be large or run the other way.
# System: SW626
# Test: Confirmatory qHTS for gynecologic anti-cancer compounds from libraries of approved drugs and bioactive compounds; note: nearly all actives have a fitted effect of over 55% in size
# Conditions: gynecologic cancer cell panel viability, ATPlite luminescence, 48 h; series mostly up to 57.6 µM
# Procedure, shortened: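 Cells (1,000/well) were plated, left 16 h at 37 C/5% CO2, then given compound at 11 concentrations (1:3) from 57.5 uM to 0.977 nM for 48 h. ATPlite luminescence after 15 min at room temperature gave IC50 values.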
# Potency is the fitted concentration of half-maximal effect.
SMILES,Potency,"activity change, negative = viability loss"
Nc1nc(Cl)nc2c1ncn2C1OC(CO)C(O)C1F (stereo unspecified),inactive,–
Cc1nc(N)nc(N)c1-c1ccc(Cl)c(Cl)c1,3.85 µM (active),–
CC(C)C[C@H](NC(=O)[C@@H](NC(=O)c1cccc(-c2ccccc2)n1)[C@@H](C)O)B(O)O,0.0385 µM (active),–
CCCCN(CCCC)CC(O)c1cc(Cl)cc2c1-c1ccc(Cl)cc1/C2=C/c1ccc(Cl)cc1 (stereo unspecified),inactive,–
O=C(O)C1(Cc2cccc(Nc3nccs3)n2)CCC(Oc2cccc(Cl)c2F)CC1 (stereo unspecified),inactive,–
COc1cc(N2CCC(N(C)C)CC2)ccc1Nc1ncc(Cl)c(Nc2ccccc2P(C)(C)=O)n1,3.85 µM (active),–
Nc1nccc(Oc2ccc(NC(=O)c3c[nH]cc(-c4ccc(F)cc4)c3=O)cc2F)c1Cl,inactive,–
NS(=O)(=O)c1ccc(Nc2nc(OCC3CCCCC3)c3[nH]cnc3n2)cc1,inactive,–
CC(=O)O[C@H]1C(=O)[C@@]2(C)[C@H]([C@H](OC(=O)c3ccccc3)[C@]3(O)C[C@H](OC(=O)[C@H](O)[C@@H](NC(=O)c4ccccc4)c4ccccc4)C(C)=C1C3(C)C)[C@]1(OC(C)=O)CO[C@@H]1C[C@@H]2O,–,-9.14% [at 10.7 µM]
C[C@@]1(C(=O)Nc2ccc(F)nc2)CCCN1c1nc(Nc2cc(C3CC3)[nH]n2)c2cccn2n1,inactive,–
CC(C)c1nn(-c2c(Cl)cccc2Cl)c2nc(Cc3ccc(OCCO)cc3)[nH]c(=O)c12,inactive,–
COc1ccccc1N1CCN(CC(O)COc2cccc3ccccc23)CC1 (stereo unspecified),inactive,–
C[C@]12CCC(=O)C=C1[C@@H]1C[C@@H]1[C@H]1[C@@H]3[C@@H]4C[C@@H]4[C@@]4(CCC(=O)O4)[C@@]3(C)CC[C@@H]12,inactive,–
CC(C)[C@@H](CS(=O)(=O)C(C)C)N1C(=O)[C@@](C)(CC(=O)O)C[C@H](c2cccc(Cl)c2)[C@H]1c1ccc(Cl)cc1,inactive,–
COC(=O)c1ccc2c(C(=Nc3ccc(N(C)C(=O)CN4CCN(C)CC4)cc3)c3ccccc3)c(O)[nH]c2c1,24.3 µM (active),–
Cc1csc(NC(=O)c2sc3nc4c(c(C(F)(F)F)c3c2N)CCC4)n1,1.72 µM (active),–

SMILES,Potency,"activity change, negative = viability loss"
CC(=O)OC12COC1CC(O)C1(C)C(=O)C(O)C3=C(C)C(OC(=O)C(O)C(NC(=O)OC(C)(C)C)c4ccccc4)CC(O)(C(OC(=O)c4ccccc4)C21)C3(C)C (stereo unspecified),inactive,–
CC(Oc1cc(-n2cnc3ccc(CN4CCN(C)CC4)cc32)sc1C(N)=O)c1ccccc1C(F)(F)F (stereo unspecified),24.3 µM (active),–
COC(C(=O)N1Cc2[nH]nc(NC(=O)c3ccc(N4CCN(C)CC4)cc3)c2C1)c1ccccc1 (stereo unspecified),inactive,–
Cc1cnc(Nc2ccc(OCCN3CCCC3)cc2)nc1Nc1cccc(S(=O)(=O)NC(C)(C)C)c1,19.3 µM (active),–
CC(C)n1nc(-c2cc3cc(O)ccc3[nH]2)c2c(N)ncnc21,7.69 µM (active),–
CN1C(=O)C(Cc2c[nH]c3ccccc23)NC1=S (stereo unspecified),inactive,–
Cc1ccc(C(=O)Nc2ccc(CN3CCN(C)CC3)c(C(F)(F)F)c2)cc1C#Cc1cnc2cccnn12,21.7 µM (active),–
CCN[C@H]1C[C@H](C)S(=O)(=O)c2sc(S(N)(=O)=O)cc21,inactive,–
O=C(c1ccc(F)c(F)c1Nc1ccc(I)cc1F)N1CC(O)([C@@H]2CCCCN2)C1,9.68 µM (active),–
COc1ccc(CCC(=O)c2c(O)cc(O[C@@H]3O[C@H](CO)[C@@H](O)[C@H](O)[C@H]3O[C@@H]3O[C@@H](C)[C@H](O)[C@@H](O)[C@H]3O)cc2O)cc1O,inactive,–
CCN1CCN(Cc2ccc(-c3cc4c(NC(C)c5ccccc5)ncnc4[nH]3)cc2)CC1 (stereo unspecified),27.3 µM (active),–
CC(C)C[C@H](NC(=O)[C@H](CCc1ccccc1)NC(=O)CN1CCOCC1)C(=O)N[C@@H](Cc1ccccc1)C(=O)N[C@@H](CC(C)C)C(=O)[C@@]1(C)CO1,1.09 µM (active),–
COc1ccc2c(c1)c(CC(=O)O)c(C)n2C(=O)c1ccc(Cl)cc1,inactive,–
O=C(CCCCCCC(=O)Nc1ccccc1)NO,2.17 µM (active),–
Cc1nc2ccc(CN(C)c3ccc(C(=O)NC(CCC(=O)O)C(=O)O)s3)cc2c(=O)[nH]1 (stereo unspecified),inactive,–
